Inconclusive results are not listed. Activity calls are given as the source filed them. The call rests on the fitted dose curve; in most records, active means well fitted curve in the direction sought with a large enough effect; inconclusive means small, poorly fitted or top-dose-only effect, or another doubt; inactive means no such curve, though single readings can be large; an effect the other way counts as inactive or inconclusive.
Tests used:
[1] = target: Rap guanine nucleotide exchange factor 3 (Homo sapiens) (UniProt O95398); assay: Confirmatory qHTS for antagonist of cAMP-regulated guanine nucleotide exchange factor 3 (EPAC1) (AID 1645880); further: nearly all actives have a fitted effect of over 55% in size
Procedure, shortened: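 Released BODIPY-GDP fluoresces less than Rap1-bound BODIPY-GDP; the signal is followed at 480/540 nm at 5-min intervals over 30 min, after 5 min at room temperature. Reactions contain 100 nM EPAC1, 250 nM RAP1B-BODIPY-GDP and 50 uM GDP; results are normalized to ATA and DMSO.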

[2] = target: Rap guanine nucleotide exchange factor 3 (Homo sapiens) (UniProt O95398); assay: Confirmatory qHTS for agonist of cAMP-regulated guanine nucleotide exchange factor 3 (EPAC1) (AID 1645881); further: nearly all actives have a fitted effect of over 75% in size;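 on activation: EPAC1 catalysed release of BODIPY-GDP from Rap1B seen as fluorescence loss; 100% = effect of cAMP agonist control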
[3] = target: Rap guanine nucleotide exchange factor 4 (Homo sapiens) (UniProt Q8WZA2); assay: Confirmatory qHTS for agonist of cAMP-regulated guanine nucleotide exchange factor 4 (EPAC2) (AID 1645884);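 further: nucleotide exchange releases bodipy-GDP from Rap1 and this lowers its fluorescence; nearly all actives have a fitted effect of over 65% in size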; on activation: on the % scale 0 is the no-effect control and ±100 the full control effect
[4] = target: Rap guanine nucleotide exchange factor 4 (Homo sapiens) (UniProt Q8WZA2); assay: Confirmatory qHTS for antagonist of cAMP-regulated guanine nucleotide exchange factor 4 (EPAC2) (AID 1645885); further: nearly all actives have a fitted effect of over 25% in size; on activity change, negative = inhibition: on the % scale 0 is the no-effect control and ±100 the full control effect
[5] = target: Rap guanine nucleotide exchange factor 3 (Homo sapiens) (UniProt O95398); assay: Counterscreen qHTS for antagonist of cAMP-regulated guanine nucleotide exchange factor 3 (EPAC1) (AID 1645888); on activity change, negative = inhibition: % of control where 0% means no effect
Procedure, shortened: (§1)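 Measured: fluorescence of BODIPY-GDP bound to Rap1B, which falls as exchange proceeds. Conditions include 50 uM competing GDP, 5 and 30 min reads, and a later cAMP challenge for antagonist detection.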

[6] = target: Rap guanine nucleotide exchange factor 3 (Homo sapiens) (UniProt O95398); assay: Counterscreen qHTS for agonist of cAMP-regulated guanine nucleotide exchange factor 3 (EPAC1) (AID 1645889); further: nearly all actives have a fitted effect of over 40% in size; on activation: % of control where 0% means no effect
Procedure, shortened: as §1
Potency means the concentration at half of the fitted maximal effect.

Rap guanine nucleotide exchange factor 3 (Homo sapiens), sequence (O95398 whole entry, looked up): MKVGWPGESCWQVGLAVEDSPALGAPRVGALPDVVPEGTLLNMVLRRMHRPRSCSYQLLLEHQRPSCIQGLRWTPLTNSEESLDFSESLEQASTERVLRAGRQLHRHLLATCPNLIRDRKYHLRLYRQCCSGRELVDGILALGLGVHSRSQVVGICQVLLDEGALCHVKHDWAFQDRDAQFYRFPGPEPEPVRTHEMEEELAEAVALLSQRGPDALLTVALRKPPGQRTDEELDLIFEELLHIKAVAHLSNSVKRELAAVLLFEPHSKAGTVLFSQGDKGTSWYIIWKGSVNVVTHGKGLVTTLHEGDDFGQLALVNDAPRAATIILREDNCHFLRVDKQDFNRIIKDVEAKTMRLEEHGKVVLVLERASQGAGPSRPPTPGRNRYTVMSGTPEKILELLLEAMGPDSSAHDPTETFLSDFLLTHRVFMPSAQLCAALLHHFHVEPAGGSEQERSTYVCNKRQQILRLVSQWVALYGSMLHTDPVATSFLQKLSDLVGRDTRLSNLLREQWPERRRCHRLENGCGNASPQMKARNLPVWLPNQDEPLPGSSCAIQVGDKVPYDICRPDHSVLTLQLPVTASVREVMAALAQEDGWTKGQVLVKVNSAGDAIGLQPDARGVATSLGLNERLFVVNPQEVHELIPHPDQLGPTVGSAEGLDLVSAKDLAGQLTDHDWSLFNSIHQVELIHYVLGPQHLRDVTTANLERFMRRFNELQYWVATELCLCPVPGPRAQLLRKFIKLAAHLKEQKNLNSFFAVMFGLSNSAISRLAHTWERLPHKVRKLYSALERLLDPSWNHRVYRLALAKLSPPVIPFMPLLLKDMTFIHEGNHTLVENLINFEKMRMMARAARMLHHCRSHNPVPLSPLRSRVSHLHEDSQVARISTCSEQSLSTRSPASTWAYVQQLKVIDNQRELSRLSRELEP
Rap guanine nucleotide exchange factor 4 (Homo sapiens), sequence (Q8WZA2 whole entry, looked up): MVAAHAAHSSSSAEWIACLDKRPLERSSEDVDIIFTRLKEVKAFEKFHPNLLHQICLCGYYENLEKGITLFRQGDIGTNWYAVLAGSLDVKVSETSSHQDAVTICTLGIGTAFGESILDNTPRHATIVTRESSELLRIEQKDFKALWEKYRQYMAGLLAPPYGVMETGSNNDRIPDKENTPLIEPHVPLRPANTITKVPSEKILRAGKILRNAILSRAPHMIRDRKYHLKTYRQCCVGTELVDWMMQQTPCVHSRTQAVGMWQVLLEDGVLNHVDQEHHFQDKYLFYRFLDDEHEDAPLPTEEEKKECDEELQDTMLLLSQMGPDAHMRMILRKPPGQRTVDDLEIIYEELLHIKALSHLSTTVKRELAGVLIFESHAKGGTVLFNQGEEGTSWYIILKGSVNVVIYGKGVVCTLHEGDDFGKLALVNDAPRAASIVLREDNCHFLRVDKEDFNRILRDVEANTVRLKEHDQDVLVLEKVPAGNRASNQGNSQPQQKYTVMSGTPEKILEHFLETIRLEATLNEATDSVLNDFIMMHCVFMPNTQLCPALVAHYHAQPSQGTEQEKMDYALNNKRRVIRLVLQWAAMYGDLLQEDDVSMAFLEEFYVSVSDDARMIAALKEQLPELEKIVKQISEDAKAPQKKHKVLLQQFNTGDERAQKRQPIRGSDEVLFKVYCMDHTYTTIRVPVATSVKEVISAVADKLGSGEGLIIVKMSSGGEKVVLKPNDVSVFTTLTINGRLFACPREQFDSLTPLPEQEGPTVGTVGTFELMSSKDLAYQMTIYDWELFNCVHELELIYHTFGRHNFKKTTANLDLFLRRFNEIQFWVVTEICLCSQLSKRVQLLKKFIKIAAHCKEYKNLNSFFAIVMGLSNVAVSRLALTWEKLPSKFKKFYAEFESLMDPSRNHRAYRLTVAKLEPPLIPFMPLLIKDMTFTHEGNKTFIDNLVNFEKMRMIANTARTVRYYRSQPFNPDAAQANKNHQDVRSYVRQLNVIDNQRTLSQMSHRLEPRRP

O=C(CCC(=O)N1CCSc2ccccc21)NCc1cccc(Cl)c1
inactive: Potency [1] | Potency [2] | activation [3] 1.67% [at 17.1 µM, percent relative to cAMP agonist control] | Potency [4] | activity change, negative = inhibition [5] 1.86% [at 30.8 µM] | activation [6] 22.1% [at 30.8 µM]

CC(=O)Nc1ccc(CNc2nc3cc(-c4ccsc4)sc3c(=O)n2C)cc1
inactive: Potency [1] | Potency [2] | activation [3] -3.78% [at 17.1 µM, percent relative to cAMP agonist control] | Potency [4] | activity change, negative = inhibition [5] 16% [at 30.8 µM] | activation [6] 36.9% [at 30.8 µM]

CC1(Cc2ccc(Cl)cc2)C(=O)Nc2ccc(-c3cccnc3)cc21 (centres undefined)
inactive: Potency [1] | Potency [2] | Potency [3] | Potency [4] | Potency [5] | Potency [6]

NS(=O)(=O)c1ccc(NC(=O)Cc2c(F)cccc2Cl)cc1
inactive: Potency [1] | Potency [2] | Potency [3] | Potency [4] | Potency [5] | Potency [6]

COc1cc2cncc(Cc3ccc(Cl)cc3)c2cc1OC
inactive: Potency [1] | Potency [2] | Potency [3] | Potency [4] | Potency [5] | Potency [6]

Cc1cc(NCc2ccco2)n2c(nc3ccccc32)c1C#N
inactive: Potency [1] | Potency [2] | Potency [3] | Potency [4] | Potency [5] | Potency [6]

Nc1c(-c2nc(-c3cccs3)no2)nnn1-c1cccc(Cl)c1
inactive: Potency [1] | Potency [2] | Potency [3] | outcome [4] inactive [at 12.7 µM] | Potency [5] | Potency [6]

CC(OC(=O)c1nn(C)c(=O)c2ccccc12)C(=O)NC1CCCCC1C (centres undefined)
inactive: Potency [1] | Potency [2] | Potency [3] | Potency [4] | Potency [5] | Potency [6]

O=CN(CCN(C=O)CN1CCCCC1)CN1CCCCC1
inactive: Potency [1] | Potency [2] | Potency [3] | Potency [4] | Potency [5] | Potency [6]

Cc1ccc(-c2csc(NC(=O)/C=C/c3ccco3)c2C(=O)O)cc1
active: Potency [1] 25.1 µM
inactive: Potency [2] | activation [3] 5.44% [at 17.1 µM, percent relative to cAMP agonist control] | Potency [4] | activity change, negative = inhibition [5] -12.5% [at 30.8 µM] | activation [6] 18.5% [at 30.8 µM]

CCOC(=O)N1CCN(S(=O)(=O)c2cc(-c3nn4c(C)nnc4c4ccccc34)ccc2C)CC1
inactive: Potency [1] | Potency [2] | Potency [3] | Potency [4] | Potency [5] | Potency [6]

CCCC(=O)N1c2nc(C(C)C)nn2C2(CCCCC2)[C@@H]2CCCC[C@@H]21
inactive: Potency [1] | Potency [2] | Potency [3] | Potency [4] | Potency [5] | Potency [6]

Cc1ccccc1C(=O)/C(C#N)=N/Nc1c(C)n(C)n(-c2ccccc2)c1=O
inactive: Potency [2] | Potency [3] | Potency [6]
active: Potency [1] 42.6 µM | Potency [4] 67.5 µM | Potency [5] 79.4 µM

CN[C@@H](CO)C(=O)NC[C@H]1O[C@@H](n2cnc3c(N)ncnc32)[C@H](O)[C@@H]1O
inactive: Potency [1] | Potency [2] | Potency [3] | Potency [4] | Potency [5] | Potency [6]

O=S(=O)(NCc1ccccc1)c1ccc(S(=O)(=O)N(Cc2cccs2)CC2CCCO2)cc1 (centres undefined)
inactive: Potency [1] | Potency [2] | Potency [3] | Potency [4] | Potency [5] | Potency [6]

C=CCOc1ccc(/C=C2\SC(=S)N(NS(=O)(=O)c3ccc(C)cc3)C2=O)cc1
active: Potency [1] 21.3 µM
inactive: Potency [2] | Potency [3] | Potency [4] | Potency [5] | Potency [6]

CCc1nnc(NS(=O)(=O)c2ccc(NC(=S)NC(=O)/C=C/c3ccccc3)cc2)s1
inactive: Potency [2] | Potency [3] | Potency [4] | Potency [5] | Potency [6]
active: Potency [1] 67.5 µM

COc1ccccc1N1CC(C(=O)Nc2cc(C(F)(F)F)ccc2N2CCCC2)CC1=O (centres undefined)
inactive: Potency [1] | Potency [2] | activation [3] 9.01% [at 17.1 µM, percent relative to cAMP agonist control] | Potency [4] | activity change, negative = inhibition [5] -8.33% [at 30.8 µM] | activation [6] 9.96% [at 30.8 µM]

Cc1ccc(NC(=O)COC(=O)Cn2c(C)csc2=O)c([N+](=O)[O-])c1
inactive: Potency [1] | Potency [2] | Potency [3] | Potency [4] | Potency [5] | Potency [6]

c1ccc(-c2nnc3sc(CN4CCC5(CC4)OCCO5)cn23)cc1
inactive: Potency [1] | Potency [2] | Potency [3] | Potency [4] | Potency [5] | Potency [6]

O/C=c1\ccc2cccc3nc(C(F)(F)F)nc1c23
active: Potency [2] 100 µM | Potency [3] 100 µM | Potency [6] 39.8 µM
inactive: Potency [1] | Potency [4] | Potency [5]

CCC(C)NC(=O)CS(=O)Cc1nc(-c2ccccc2C)oc1C (centres undefined)
inactive: Potency [1] | Potency [2] | Potency [3] | Potency [4] | Potency [5] | Potency [6]

Cn1cc(C(C[N+](=O)[O-])c2ccccc2)c2ccccc21 (centres undefined)
inactive: Potency [1] | Potency [2] | activation [3] 0.148% [at 17.1 µM, percent relative to cAMP agonist control] | Potency [4] | activity change, negative = inhibition [5] -4.06% [at 30.8 µM] | activation [6] 13.8% [at 30.8 µM]

CCc1ccc2oc(C(=O)Nc3ccccc3OC)cc(=O)c2c1
inactive: Potency [1] | Potency [2] | Potency [3] | outcome [4] inactive [at 12.7 µM] | Potency [5] | Potency [6]

COc1ccc(/C=C2/SC(=S)N(NS(=O)(=O)c3ccccc3)C2=O)cc1
inactive: Potency [2] | activation [3] -0.663% [at 17.1 µM, percent relative to cAMP agonist control] | Potency [4] | activity change, negative = inhibition [5] -9.92% [at 30.8 µM] | activation [6] -1.02% [at 30.8 µM]
active: Potency [1] 39.8 µM

COc1ccc(N2CCN(C(=O)c3cc(C)on3)CC2)cc1
inactive: Potency [1] | Potency [2] | Potency [3] | Potency [4] | Potency [5] | Potency [6]

O=C1CC(Cc2ccccc2)C(=O)N1CCc1ccc2c(c1)OCO2 (centres undefined)
inactive: Potency [1] | Potency [2] | activation [3] 2.14% [at 17.1 µM, percent relative to cAMP agonist control] | Potency [4] | activity change, negative = inhibition [5] -4.71% [at 30.8 µM] | activation [6] 1.4% [at 30.8 µM]

CC1(C(=O)NS(=O)(=O)c2ccc(C#N)cc2)CCN1C(=O)C1(c2ccccc2)CCCC1 (centres undefined)
inactive: Potency [2] | Potency [3] | Potency [5] | Potency [6]
active: Potency [1] 37.9 µM | Potency [4] 33.8 µM

CCN(CC)c1ccc(C(=O)OCC(=O)NCC2CCCO2)cc1 (centres undefined)
inactive: Potency [1] | Potency [2] | activation [3] 4.19% [at 17.1 µM, percent relative to cAMP agonist control] | Potency [4] | activity change, negative = inhibition [5] -1.2% [at 30.8 µM] | activation [6] 25.8% [at 30.8 µM]

Cc1cc2ccccn2c1C(=O)c1ccc(Cl)cc1
inactive: Potency [1] | Potency [2] | Potency [3] | Potency [4] | Potency [5]
active: Potency [6] 0.141 µM

O=C(N/N=C/c1cn(-c2ccccc2)nc1-c1cccnc1)c1ccccc1
inactive: Potency [1] | Potency [2] | activation [3] 6.58% [at 17.1 µM, percent relative to cAMP agonist control] | Potency [4] | activity change, negative = inhibition [5] -17.7% [at 30.8 µM] | activation [6] 18.8% [at 30.8 µM]

O=C(O)CCN1C(=O)/C(=C\c2cccc(Oc3ccccc3)c2)SC1=S
active: Potency [1] 26.9 µM | Potency [4] 21.3 µM
inactive: Potency [2] | Potency [3] | Potency [5] | Potency [6]

CCOC(=O)CN1C(=O)c2ccccc2Sc2ncccc21
inactive: Potency [1] | Potency [2] | activation [3] 0% [at 17.1 µM, percent relative to cAMP agonist control] | Potency [4] | Potency [5] | Potency [6]

O=C1CSC2(C(=O)N(Cc3cccc(C(F)(F)F)c3)c3ccccc32)N1c1ccc(F)c(F)c1 (centres undefined)
inactive: Potency [1] | Potency [2] | Potency [3] | Potency [4] | Potency [5] | Potency [6]

O=C(N[C@@H](Cc1c[nH]c2ccccc12)C(=O)O)OCC1c2ccccc2-c2ccccc21
inactive: Potency [1] | Potency [2] | Potency [3] | Potency [4] | Potency [5] | Potency [6]

O=C(O)CN1C(=O)/C(=C\c2cccc(OCc3ccc(Cl)cc3)c2)SC1=S
inactive: Potency [2] | Potency [3] | Potency [4] | Potency [5] | Potency [6]
active: Potency [1] 75.7 µM

CC(=O)NC(CCS(C)(=O)=O)C(=O)Nc1cc(C)on1 (centres undefined)
inactive: Potency [1] | Potency [2] | Potency [3] | Potency [4] | Potency [5] | Potency [6]

CC(C)(C)C(=O)Nc1ccc2nc(SCC(=O)N3CCc4ccccc43)sc2c1
inactive: Potency [1] | Potency [2] | Potency [3] | Potency [4] | Potency [5] | Potency [6]

O=c1c2ccccc2nc(/C=C/c2cccnc2)n1CCc1ccccc1
inactive: Potency [2] | Potency [3] | Potency [4] | Potency [5] | Potency [6]
active: Potency [1] 23.9 µM

Cc1ccc(OCC(=O)Nc2ccccc2N2CCCC2)c(C)c1
inactive: Potency [1] | Potency [2] | Potency [3] | Potency [4] | Potency [5] | Potency [6]

Cc1ccc(C(=O)Nc2sc(C)c(C)c2C(=O)c2ccccc2)cc1
inactive: Potency [1] | Potency [2] | activation [3] 4.34% [at 17.1 µM, percent relative to cAMP agonist control] | Potency [4] | activity change, negative = inhibition [5] -1.59% [at 30.8 µM] | activation [6] -4.34% [at 30.8 µM]

COc1ccc(N2CCN(C(=O)COC(=O)COc3cc(C)cc(C)c3)CC2)cc1
inactive: Potency [1] | Potency [2] | activation [3] 0.676% [at 17.1 µM, percent relative to cAMP agonist control] | Potency [4] | activity change, negative = inhibition [5] -19.2% [at 30.8 µM] | activation [6] -0.0753% [at 30.8 µM]

Cn1c(=O)c2nc(SCC(=O)Nc3ccc(Cl)c(Cl)c3)n(C)c2n(C)c1=O
inactive: Potency [1] | Potency [2] | Potency [3] | outcome [4] inactive [at 12.7 µM] | Potency [5] | Potency [6]

Cc1sc(N)c(C(=O)c2ccccc2Cl)c1C
active: Potency [4] 19 µM
inactive: Potency [1] | Potency [2] | Potency [3] | Potency [5] | Potency [6]

From PubChem BioAssay (NCATS)
